Experimental data taken from the supplement of paper PMC7858590.
± gives the standard deviation of the averaged measurements.

The compounds below were run on human monocyte-derived macrophages (polarized) (assay: cell shape (eccentricity) Z-score vs DMSO control; higher = more elongated, M2-like morphology). Conditions: 5 µM; 24 h; macrophage state: M2-polarized (IL-4 + IL-13), cytokines present during treatment.
Procedure: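 Primary-screen hits were rescreened on polarized hMDMs with the differentiating cytokines (IL-4 + IL-13 or IFNg + TNFa) kept in the medium during treatment with compound at 5 uM for 24 h. The eccentricity Z-score vs DMSO wells is averaged over experiments.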

| Structure (SMILES) | cell shape (Z-score) |
| --- | --- |
| O=C1c2ccc(Nc3ccc(F)cc3F)cc2CCc2ccc(OC[C@H](O)CO)cc21 | 2.03 |
| CCCS(=O)(=O)Nc1ccc(F)c(C(=O)c2c[nH]c3ncc(-c4ccc(Cl)cc4)cc23)c1F [Vemurafenib] | -1.16 |
| COc1ccc(S(=O)(=O)N(C(C)=O)c2ccccc2/C=C/c2cc[n+]([O-])cc2)cc1 | -2.29 |
| O=C(Nc1ccc([N+](=O)[O-])cc1O)Nc1ccccc1Br | -12.2 |
| CC(=O)O[C@@H]1C[C@H]2C(C)(C)C(=O)C=C[C@]2(C)[C@H]2CC[C@@]3(C)[C@H](c4ccoc4)OC(=O)[C@H]4O[C@]43[C@@]21C | -8.96 |
| Cc1cc(NS(=O)(=O)c2ccc(N)cc2)no1 | -9.54 |
| COCCCC/C(=N\OCCN)c1ccc(C(F)(F)F)cc1 | -6 |
| OC1(c2ccc(Cl)c(C(F)(F)F)c2)CCN(CCCC(c2ccc(F)cc2)c2ccc(F)cc2)CC1 [Penfluridol] | -10.9 |
| CC1=CC(=O)c2ccccc2C1=O | -2.13 |
| O=c1nc2ccccc2c2n1CC(CN1CCN(c3ccccc3)CC1)N2 (stereo unspecified) | -1.27 |
| CC1=CC[C@@]2(C)CC[C@@](O)(C(C)C)[C@@H]2[C@@H](O)C1 | -2.34 ± 1.2 |
